In PubChem BioAssay (NCI):
The panel holds about 83,000 compounds, 20% with a hit somewhere; the sample as a whole holds those more often.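 Interpretation: 100, growth as untreated; towards 0, rising growth inhibition; 0, no net growth; 0 to -100, cell death. Compounds scoring below 10 were considered active.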 A number with no mark means an inactive call. The source made the active and inactive calls.

How the values were obtained:
Assay in all cases: NCI-60 one-dose screen, 48 h (100 = growth as untreated, 0 = no growth, -100 = all killed)
Conditions in all cases: 10 µM unless noted
NCI-H23 lung = system: NCI-H23 lung
NCI-H226 lung = system: NCI-H226 lung
NCI-H322M lung = system: NCI-H322M lung
HOP-62 NSCLC = system: HOP-62 NSCLC
NCI-H460 lung = system: NCI-H460 lung
HOP-92 NSCLC = system: HOP-92 NSCLC
NCI-H522 lung = system: NCI-H522 lung
A549/ATCC NSCLC = system: A549/ATCC NSCLC
786-0 renal = system: 786-0 renal
COLO 205 colon = system: COLO 205 colon
DU-145 prostate = system: DU-145 prostate
K-562 leukemia = system: K-562 leukemia
MALME-3M melanoma = system: MALME-3M melanoma
MDA-MB-231 breast = system: MDA-MB-231 breast
RXF 393 renal = system: RXF 393 renal
SF-268 CNS = system: SF-268 CNS
SF-295 CNS = system: SF-295 CNS
SF-539 CNS = system: SF-539 CNS
UACC-257 melanoma = system: UACC-257 melanoma
M14 melanoma = system: M14 melanoma

| SMILES | growth (NCI-H23 lung) | growth (NCI-H226 lung) | growth (NCI-H322M lung) | growth (HOP-62 NSCLC) | growth (NCI-H460 lung) | growth (HOP-92 NSCLC) | growth (NCI-H522 lung) | growth (A549/ATCC NSCLC) | growth (786-0 renal) | growth (COLO 205 colon) | growth (DU-145 prostate) | growth (K-562 leukemia) | growth (MALME-3M melanoma) | growth (MDA-MB-231 breast) | growth (RXF 393 renal) | growth (SF-268 CNS) | growth (SF-295 CNS) | growth (SF-539 CNS) | growth (UACC-257 melanoma) | growth (M14 melanoma) |
| --- | --- | --- | --- | --- | --- | --- | --- | --- | --- | --- | --- | --- | --- | --- | --- | --- | --- | --- | --- | --- |
| CCCCCCCCc1cccc(CC(=O)Nc2ccc(C)cc2C(=O)O)c1 | 59.3% [25 µM] | 65.3% [25 µM] | 62.7% [25 µM] | 54.8% [25 µM] | 20.4% [25 µM] | 83.8% [25 µM] | 38.7% [25 µM] | 31.4% [25 µM] | 34.1% [25 µM] | 59.1% [25 µM] | 59.4% [25 µM] | 28.9% [25 µM] | 67.7% [25 µM] | 66.5% [25 µM] | 104% [25 µM] | 61.9% [25 µM] | 35.2% [25 µM] | 37.1% [25 µM] | 71.2% [25 µM] | 62.9% [25 µM] |
| Nc1nn2c(-c3cc4cc(Br)ccc4oc3=O)ccnc2c1N=Nc1ccc(S(N)(=O)=O)cc1 | 50.6% | 77.6% | 78.3% | 41.8% | 52% | 83.2% | 93.3% | 107% | 86.1% | 96.5% | 99.7% | 53.9% | 70.5% | -8.56% (active) | 87.1% | 78.5% | 62.2% | 55.1% | 101% | 62.2% |
| COc1cc(CNC(=O)[C@]23CCC(C)(C)CC2C2=CCC4[C@@]5(C)CCC(OC(C)=O)C(C)(C)C5CC[C@@]4(C)[C@]2(C)CC3)ccc1OCc1cn(-c2ccc(Cl)cc2Cl)nn1 (stereo not given in full) | 99% | 94.8% | 94.1% | 105% | 105% | 116% | 88.9% | 93.1% | 107% | 118% | 116% | 85.5% | 99% | 88.8% | 116% | 110% | 100% | 101% | 88.6% | 98.2% |
| O=C(NN1C(=O)/C(=C/C=C/c2ccc([N+](=O)[O-])o2)SC1=S)c1ccncc1 | -88.8% (active) | -52.7% (active) | -16.3% (active) | -97.5% (active) | -53.6% (active) | -85.1% (active) | -83.8% (active) | -34.7% (active) | -79.9% (active) | -96.9% (active) | -95% (active) | 3.03% (active) | -91.7% (active) | -96.5% (active) | -93.6% (active) | -75.7% (active) | -82.8% (active) | -100% (active) | -86.7% (active) | -67.9% (active) |
| Cc1ccc(C(=O)Nc2cc(-c3ccncc3)cc(C(F)(F)F)c2)cc1C#Cc1cnc2cccnn12 | 35.5% | 27.9% | 79% | 44.3% | 51.8% | 31.7% | 33.1% | 48.6% | 46.3% | 32.3% | 68.9% | 2.38% (active) | -11.8% (active) | 23.7% | 28.8% | 79.4% | 46.3% | 32.3% | 40.9% | 8.59% (active) |
| COC(=O)c1cc(C(=O)C(F)(F)F)n2c3ccccc3c3ccccc3c12 | 83.6% | 52.6% | 90.8% | 41.1% | 62.1% | 59.2% | 96% | 92.8% | 24.2% | 79.7% | 96% | 82.6% | 104% | 42.4% | 69.2% | 83.4% | 37.2% | 67.5% | 110% | 87.6% |
| COc1ccc(CCC2NCCc3c(Br)c4c(c(OC)c32)OCO4)cc1 (stereo not given) | -24.7% (active) | 25.5% | 14.6% | 18.1% | 9.1% (active) | 15.6% | 2.33% (active) | 24.2% | 8.08% (active) | -37.5% (active) | 33.8% | 6.12% (active) | 23.4% | 10.9% | -17.3% (active) | 20.3% | 4.87% (active) | -39.4% (active) | 37.5% | -30.7% (active) |
| CS(=O)(=O)Nc1cccc(-n2cnc3cc(-c4ccc(O)cc4)ccc32)c1 | 35.3% | 33% | 53.1% | 32.1% | 20.3% | 96.8% | 25% | 53.7% | 44.7% | 31.5% | 29.2% | 18% | 27.3% | 49.3% | -14.2% (active) | 50.3% | 32% | 0.311% (active) | 70.5% | 26.2% |
| COc1ccc2[nH]cc(-c3cc4nc(-c5cn(C)c6ncc(Br)cc56)cc(N)n4n3)c2c1 | -76.7% (active) | -31.6% (active) | -47.5% (active) | -50.2% (active) | -51.3% (active) | -79.2% (active) | -64.9% (active) | -69.8% (active) | -95% (active) | -75.5% (active) | -70.7% (active) | -27.4% (active) | -87% (active) | -83.8% (active) | -77.2% (active) | -44% (active) | -77.4% (active) | -95.4% (active) | -82.3% (active) | -85.2% (active) |
| CC1=C(C)C(=O)C(N2CCSCC2)=CC1=O | 93.9% | 88.7% | 96.9% | 99.1% | 105% | 89.5% | 94.3% | 99.3% | 99.4% | 121% | 107% | 107% | 91.3% | 86% | 98.5% | 102% | 104% | 96.2% | 93.2% | 95.4% |
| COC(=O)c1c(C(=O)OC)c2ccc3c4ccccc4ccc3n2c1C(=O)OC | 102% | 100% | 101% | 110% | 111% | 97.5% | 100% | 97.2% | 100% | 115% | 121% | 117% | 96% | 110% | 74.9% | 103% | 93.5% | 99.3% | 101% | 102% |
| OC(c1ccccc1)(c1ccccc1)C1CCN(c2ccc3nnc(Cl)n3n2)CC1 | 36.8% | 11.2% | 74.1% | 63.7% | 19.8% | 19.7% | -60.4% (active) | 36.3% | 41.8% | -29.4% (active) | 54.6% | 10.7% | 26.8% | 68% | 32.8% | 63.7% | 19% | 51.8% | 72.9% | 39.2% |
| FC(F)(F)c1cc2c(Cl)ncnc2n1CCN1CCOCC1 | 62.9% | 91.4% | 74.9% | 91.5% | 86% | 107% | -80.3% (active) | 92.3% | 99.3% | 79.5% | 73.6% | 0.361% (active) | 88.1% | 56.4% | 100% | 64.5% | 86.7% | 87% | 75.5% | 44.9% |
| COc1ccc2oc(=O)c(-c3csc(N/N=C(\C)c4cc(OC)c(OC)c(OC)c4)n3)cc2c1 | 84% | 89.7% | 96.8% | 109% | 79.1% | 96.8% | 85.8% | 101% | 90.5% | 99.8% | 101% | 92.3% | 85% | 86.8% | 85.7% | 99.3% | 92% | 103% | 106% | 91.9% |
